Potency data for 40 molecules are collected here from PubChem BioAssay AID720518 (National Center for Advancing Translational Sciences (NCATS), 2013).

Inconclusive results are not listed. A call without a number means that no potency is given here. Activity calls are given as the source filed them. Calls follow the shape of the full dose curve.
Potency is read from the fitted curve at half-maximal effect.

A short description of the experiment: qHTS for Inhibitors of Cell Surface uPA Generation: Wild-type Protective Antigen (WT-PrAg) Counterscreen for Cherry-picked Compounds. The conditions noted are these: cells, WT protective antigen toxicity counterscreen; series mostly up to 115 µM. For orientation: In qHTS, concentration-response curves come from the screen itself.
Consider `CCC1=NN(C(=O)C(=O)Nc2ccc(OC)cc2)C(O)(C(F)(F)F)C1` (stereo not given), for which the Potency entry was “inactive”.
The result for `Cc1ccnc(NC(=O)CCNS(=O)(=O)c2ccc(C)c(C)c2)c1` reads “inactive”; that for `Cc1ccc(C23CC4CC(CC(C(=O)NN)(C4)C2)C3)cc1`, “inactive”.
The result for `COc1cc(NS(=O)(=O)c2ccc(NC(=S)NC(=O)COc3ccccc3OC)cc2)nc(OC)n1` reads “inactive”.
The value for `Cc1cccc(C(=O)NC2CCN(CC(=O)N3CCOCC3)CC2)c1` was “inactive”.
On to `O=C(NCCN1CCOCC1)c1ccccc1Cl`, for which the Potency result is “inactive”.
The result for `COc1ccccc1CNC(=O)CCCn1nc(C)c2c(C)n(-c3ccccc3)nc2c1=O` reads “inactive”.
The value for `COc1ccc(CC(=O)NNS(=O)(=O)c2ccccc2[N+](=O)[O-])cc1OC` was “inactive”.
The value for `CCN(CC)CC(=O)Nc1sc2c(c1C(=O)c1ccccc1OC)CCC2` was 9.27 µM (active).
Turning to `CN(/N=C/c1cc(Cl)cc(Cl)c1O)C(=S)NC(C)(C)C`, the Potency entry was “inactive”.
The result for `O=C(Cc1ccc(Cl)cc1)c1c[nH]c(C(=O)NCCCn2ccnc2)c1` reads “inactive”; that for `C[C@@H](NC(=O)c1nc[nH]c1C(=O)NCc1ccc(CNC(=O)OC(C)(C)C)cc1)c1ccccc1`, “inactive”.
The value for `CC(=O)c1ccc(N2CCN(C(=S)NCc3ccco3)CC2)cc1` was “inactive”; that for `OC(COc1ccc(Br)cc1)CN1CCN(c2ccccc2)CC1` (stereo not given) was “inactive”; that for `O=C(CNC(=O)N1CC(=O)Nc2ccccc21)Nc1cc(Cl)ccc1Cl` was “inactive”.
The result for `O=C(c1ccccn1)C1CCCN(Cc2cn[nH]c2-c2cc3ccccc3o2)C1` (stereo not given) reads “inactive”.
In the case of `CCO[C@H]1OC(C(=O)N2CCCCCCC2)=C[C@@H](c2ccc(C(F)(F)F)cc2)[C@@H]1CCCO`, the Potency result is “inactive”.
The result for `O=C(c1ccc(NC(=S)NCc2ccc(Cl)cc2)cc1)N1CCCCC1` reads “inactive”; that for `CCCCOc1ccc(S(=O)(=O)N2CCCCC2)cc1`, “inactive”; that for `C[C@]12CCC(O)CC1CCC1C2CC[C@]2(C)C(c3cc(C(F)(F)F)n[nH]3)CCC12` (stereo not given in full), “inactive”.
The result for `CC1CC(C)(C)Nc2ccc(N=O)cc21` (stereo not given) reads “inactive”; that for `CC(=O)c1ccc(NC(=O)CN2CCN(c3ccccc3)CC2)cc1`, “inactive”.
The result for `O=c1[nH]c(=O)n(-c2ccc(Cl)cc2)c(O)c1C=Nc1ccc(S(=O)(=O)Nc2nccs2)cc1` reads “inactive”; that for `CC1CCCN(C(=O)c2ccc(CNc3c(N4CCCCC4)c(=O)c3=O)cc2)C1` (stereo not given), “inactive”; that for `Cc1ccnc(NS(=O)(=O)c2ccc(NC(=O)C3C4C=CC(C4)C3C(=O)O)cc2)n1` (stereo not given), “inactive”.
With `CC(C)Cn1cnc2c1c(=O)[nH]c(=O)n2Cc1ccccc1`, the Potency entry was “inactive”.
The value for `CCOC(=O)c1cc(-c2ccccc2C)n(CC2CC(c3ccc(OC)cc3)=NO2)n1` (stereo not given) was “inactive”; that for `COc1ccc(OC)c(S(=O)(=O)N2CCN(Cc3ccccc3)CC2)c1` was “inactive”.
Regarding `Cc1cc(OC(C)C(=O)NCc2ccccn2)c2c(C)cc(=O)oc2c1` (stereo not given), the Potency result is “inactive”.
The value for `CC1(C)CC(=O)C([N+](=O)[O-])=C(NCCCC(=O)O)C1` was “inactive”; that for `O=C(O)CNS(=O)(=O)c1ccc2c(c1)Cc1cc(S(=O)(=O)NCC(=O)O)ccc1-2` was “inactive”; that for `CC1(C)C([N+](=O)[O-])C(c2ccc(F)cc2)NC(c2ccc(F)cc2)C1[N+](=O)[O-]` (stereo not given) was “inactive”.
The value for `COc1ccc(S(=O)(=O)N2CCN(Cc3ccccc3)CC2)c(C)c1` was “inactive”.
The result for `COCCN(C(=O)CSc1nnc(-c2ccncc2)n1C)c1c(N)n(CC(C)C)c(=O)[nH]c1=O` reads “inactive”.
As to `Nc1cc(=O)[nH]c(SCC(=O)Nc2cccc([N+](=O)[O-])c2)n1`, the Potency entry is “inactive”.
The value for `Cc1ccnc(N2CCN(C(=O)CSc3nc4ccccc4nc3N3CCC(C)CC3)CC2)c1` was “inactive”; that for `O=C(Nc1cccc(C2=NCCN2)c1)Nc1cccc(C2=NCCN2)c1` was “inactive”.
The value for `Cc1nn(-c2ccc(F)cc2)c(C)c1NS(=O)(=O)c1ccc(Cl)cc1` was “inactive”.
As to `Cc1nnc2ccc(-c3ccc(NS(=O)(=O)c4ccc(Cl)s4)cc3)nn12`, the Potency result is “inactive”.
The value for `O=C(CN1CCN(Cc2ccc(Cl)cc2)C1=O)NCc1cccs1` was “inactive”.
